Results taken from PubChem BioAssay (NCI).
Several values for one entry are separate records, joined by “and”; a condition that tells them apart may be missing. Identical values can stand only once. About 83,000 compounds went through this panel and 20% of them were active in at least one assay; those are over-represented in the sample as a whole.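 Single-dose data. Exposure time 48 hours. Values below 10 considered active.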 Activity calls are given as the source filed them.

Tests used:
Assay in all cases: NCI-60 one-dose screen, 48 h (100 = growth as untreated, 0 = no growth, -100 = all killed)
Conditions in all cases: 10 µM unless noted
NCI/ADR-RES ovarian = system: NCI/ADR-RES ovarian
T-47D breast = system: T-47D breast
SW-620 colon = system: SW-620 colon
MCF7 breast = system: MCF7 breast
HCT-116 colon = system: HCT-116 colon
HCC-2998 colon = system: HCC-2998 colon
KM12 colon = system: KM12 colon
BT-549 breast = system: BT-549 breast
MDA-MB-435 melanoma = system: MDA-MB-435 melanoma

Row | Structure (SMILES) | growth (NCI/ADR-RES ovarian) | growth (T-47D breast) | growth (SW-620 colon) | growth (MCF7 breast) | growth (HCT-116 colon) | growth (HCC-2998 colon) | growth (KM12 colon) | growth (BT-549 breast) | growth (MDA-MB-435 melanoma)
1 | Nc1ccc2c(c1)Cc1cc(N)ccc1-2 | 96.2% (inactive) | 67.3% (inactive) | 98.9% (inactive) | 59.9% (inactive) | 97.9% (inactive) | 96.2% (inactive) | 82.6% (inactive) | – | –
2 | C=C1C(=O)OC2/C=C(\C)CC/C=C(/C)CC(OC(=O)/C(=C/CO)CO)C12 (centres undefined) | – | – | – | -85% [100 µM] (active) and -68.3% [100 µM] (active) | – | – | – | – | –
3 | O=C(O)C(Br)CBr (centres undefined) | 101% (inactive) | 89.6% (inactive) | 105% (inactive) | 87.9% (inactive) | 94.8% (inactive) | – | 104% (inactive) | 100% (inactive) | –
4 | Cc1ccc(C(=O)O[C@H](C(=O)O)[C@H](OC(=O)c2ccc(C)cc2)C(=O)O)cc1 | 99.1% (inactive) | – | 105% (inactive) | 105% (inactive) | 103% (inactive) | 111% (inactive) | 112% (inactive) | 101% (inactive) | 104% (inactive)
5 | CC1=CC(=Nc2ccc(N(CCCl)CCCl)cc2)C=C(C)C1=O | 19.8% (inactive) | -17.7% (active) | 3.05% (active) | – | 7.59% (active) | 55.6% (inactive) | 59.8% (inactive) | 52.5% (inactive) | –
6 | NC(=O)c1c(Br)c(Br)c(Br)c(Br)c1C(=O)O (tested in a mixture with another compound) | 103% (inactive) and 100% (inactive) | – | 97.5% (inactive) and 105% (inactive) | 79.5% (inactive) and 88.8% (inactive) | 97.8% (inactive) and 105% (inactive) | 104% (inactive) and 103% (inactive) | 103% (inactive) and 102% (inactive) | 104% (inactive) and 96.8% (inactive) | 92.5% (inactive) and 102% (inactive)
7 | CC(C)COC(=O)Cc1ccccc1 | 110% (inactive) | – | 107% (inactive) | 106% (inactive) | 105% (inactive) | 107% (inactive) | 105% (inactive) | 108% (inactive) | 106% (inactive)
8 | O=[N+]([O-])c1ccc(P(=O)(O)O)cc1 | 103% (inactive) | – | 105% (inactive) | 91.2% (inactive) | 96.6% (inactive) | 102% (inactive) | 115% (inactive) | 89.9% (inactive) | 101% (inactive)
9 | C/C=C(/C)C(=O)O[C@H]1CC[C@@]2(C)[C@@H]3CC[C@H]4[C@]5(O)C[C@H](O)[C@@]6(O)[C@@H](CN7C[C@@H](C)CC[C@H]7[C@@]6(C)O)[C@]5(O)C[C@@]42O[C@@]13O | 111% (inactive) | 118% (inactive) | 111% (inactive) | 98.3% (inactive) | 47.5% (inactive) | 137% (inactive) | 122% (inactive) | – | 108% (inactive)
10 | COc1ccc2c(c1)C1(C)CCN(C)CC(C1)C2O (centres undefined) | – | 95.2% (inactive) | 101% (inactive) | 96% (inactive) | 97.8% (inactive) | 89.9% (inactive) | 102% (inactive) | 98.2% (inactive) | 105% (inactive)
11 | CC(=O)C(N)Cc1ccccc1 (centres undefined) | 99.4% (inactive) | 78.3% (inactive) | – | 93.6% (inactive) | 86.3% (inactive) | 96.3% (inactive) | 106% (inactive) | 96% (inactive) | –
12 | CN(C)c1ccc(C=C2C(=O)NC(=O)NC2=O)cc1 | 76.7% (inactive) | 76.1% (inactive) | 93.4% (inactive) | 100% (inactive) | 53.9% (inactive) | – | 98.9% (inactive) | – | 111% (inactive)
13 | N#Cc1ccc(Cl)cc1 | 113% (inactive) | 104% (inactive) | 103% (inactive) | 103% (inactive) | 114% (inactive) | 123% (inactive) | 115% (inactive) | – | 117% (inactive)
14 | CCCC[C@@H]1CCN2C[C@@H](O)[C@@H](O)[C@@H]2[C@H]1O | – | – | – | 111% [100 µM] (inactive) and 89.6% [100 µM] (inactive) | – | – | – | – | –
15 | CCC(=O)C(CC(C)[N+](C)(C)C)(c1ccccc1)c1ccccc1 (centres undefined) | 102% (inactive) | – | 104% (inactive) | 90.7% (inactive) | 93.6% (inactive) | 102% (inactive) | 107% (inactive) | 67.5% (inactive) | 104% (inactive)
16 | CCOC(=O)P(=O)(OCC)OCC | 109% (inactive) | 108% (inactive) | 106% (inactive) | 106% (inactive) | 111% (inactive) | 106% (inactive) | 113% (inactive) | – | 120% (inactive)
17 | O=C(O)c1cc([N+](=O)[O-])cc([N+](=O)[O-])c1 | 106% (inactive) | – | 105% (inactive) | 93.8% (inactive) | 85.4% (inactive) | 107% (inactive) | 103% (inactive) | 94.3% (inactive) | 101% (inactive)
18 | CC1=C2[C@H]3OC(=O)[C@@H](C)[C@@H]3CC[C@@]2(C)C=CC1=O | 13.8% (inactive) | 109% (inactive) | 108% (inactive) | 103% (inactive) | 118% (inactive) | – | 105% (inactive) | – | –
19 | Cc1ccccc1-n1c(/C=C\c2ccccn2)nc2ccccc2c1=O | -19.9% (active) | 49.1% (inactive) | 68.9% (inactive) | 66.9% (inactive) | 44% (inactive) | 38.2% (inactive) | 65.4% (inactive) | – | 66.5% (inactive)
20 | O=C(O)CNCP(=O)(O)O | 110% (inactive) | 111% (inactive) | 110% (inactive) | 96.2% (inactive) | 103% (inactive) | 99.2% (inactive) | 113% (inactive) | – | 104% (inactive)
